# Experimental data as given in PMC4336329 (PLoS ONE, 2015).
# The whole screen tested about 310,000 compounds, of which about 14,000 (4.5%) showed an effect of 50% or more. The effect is printed as a negative number. The sample holds strong results, similar compounds and a random draw of the others, so the mix is not that of the screen.
# Biological target: human ether-à-go-go-related gene (hERG) potassium channel (human, UniProt Q12809)
# Assay: primary screen, population patch clamp on CHO cells stably expressing hERG; higher = less effect of the substance
# 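Also: peak tail current of the secondary pulse compared with the same well before compound.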
# Chain of human ether-à-go-go-related gene (hERG) potassium channel (Q12809 whole entry, looked up): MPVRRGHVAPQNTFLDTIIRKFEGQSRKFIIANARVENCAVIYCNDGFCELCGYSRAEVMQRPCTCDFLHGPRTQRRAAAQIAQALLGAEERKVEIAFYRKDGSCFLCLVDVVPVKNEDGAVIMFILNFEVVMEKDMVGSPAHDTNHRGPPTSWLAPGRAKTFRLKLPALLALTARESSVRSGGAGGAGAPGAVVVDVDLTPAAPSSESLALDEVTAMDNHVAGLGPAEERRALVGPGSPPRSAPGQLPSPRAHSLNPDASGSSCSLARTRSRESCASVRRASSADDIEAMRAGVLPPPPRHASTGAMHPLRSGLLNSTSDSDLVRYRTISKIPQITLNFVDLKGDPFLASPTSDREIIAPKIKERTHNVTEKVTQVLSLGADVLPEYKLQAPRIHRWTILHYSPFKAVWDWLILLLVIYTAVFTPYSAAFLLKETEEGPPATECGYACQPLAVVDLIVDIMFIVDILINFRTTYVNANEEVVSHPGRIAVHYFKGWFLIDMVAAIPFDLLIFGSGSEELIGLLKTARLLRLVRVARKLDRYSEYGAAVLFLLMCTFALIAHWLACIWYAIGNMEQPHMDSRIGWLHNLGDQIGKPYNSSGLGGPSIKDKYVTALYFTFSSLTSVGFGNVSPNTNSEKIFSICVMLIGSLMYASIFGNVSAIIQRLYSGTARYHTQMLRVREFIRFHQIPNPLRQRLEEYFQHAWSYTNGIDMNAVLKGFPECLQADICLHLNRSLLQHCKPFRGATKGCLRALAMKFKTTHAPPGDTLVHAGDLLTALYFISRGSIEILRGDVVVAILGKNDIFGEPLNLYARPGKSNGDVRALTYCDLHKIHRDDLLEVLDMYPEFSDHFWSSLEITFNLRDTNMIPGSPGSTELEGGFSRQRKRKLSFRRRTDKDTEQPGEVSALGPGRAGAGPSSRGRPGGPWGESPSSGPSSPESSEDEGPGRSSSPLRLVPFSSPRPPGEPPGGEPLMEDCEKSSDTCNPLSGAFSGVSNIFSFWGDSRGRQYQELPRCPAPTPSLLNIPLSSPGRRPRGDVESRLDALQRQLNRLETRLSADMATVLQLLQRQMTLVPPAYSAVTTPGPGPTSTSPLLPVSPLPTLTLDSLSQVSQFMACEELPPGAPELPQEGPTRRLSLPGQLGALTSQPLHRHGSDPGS
row,SMILES,"hERG current change (%, negative = inhibition) at 10uM"
1,O=C(N/N=C/c1ccc[nH]1)c1ccc(COc2cccc3cccnc23)cc1,-58.3%
2,Cl.O=C(CCN1CCCCC1)c1ccc2c(c1)OCCO2,4.82%
3,CCc1cc(C(=O)c2ccc(OC)cc2)c(NC(=O)CN2CCCC2)s1,-12.4%
4,Cc1cc(-n2nc(C)cc2C)n2ncc(-c3ccccc3)c2n1,16.2%
5,CCCCC[C@H]1CN(CCCC)C(=O)[C@@H]1CC(=O)NCc1ccccc1,-73.5%
6,O=C(c1ccco1)N1N=C(c2cccs2)CC1c1cc([N+](=O)[O-])ccc1O (stereo not shown),7.51%
7,CCc1cc(=O)[nH]c(SCC(=O)Nc2cc(C)on2)n1,-4.55%
8,O=C(CN1CCCC1)Nc1ccc([N+](=O)[O-])cc1,-22.6%
9,Cc1ccc(C(=O)N/C(=C\c2ccc(C(C)C)cc2)C(=O)NCCCN2CCOCC2)cc1,-72.3%
10,COc1ccc2c(c1)c(CC(=O)O)c(C)n2C(=O)c1ccc(Cl)cc1,6.45%
11,Cc1cc(-c2ccccc2)n(-c2ccc(C(=O)N3CCN(c4ncccn4)CC3)cc2)n1,-56.4%
12,O=C(NC1=NCCS1)C1CCN(S(=O)(=O)c2ccccc2C(F)(F)F)CC1,6.92%
13,COc1cccc(N2C(=O)C3C(C2=O)C3(c2ccccc2)c2ccccc2)c1 (stereo not shown),-3.19%
14,CCN(CC)Cc1cc(C(=O)O)c(C)o1,19.4%
15,CCCOc1ccc(N2C(=O)C3C(C(C)C)NC4(C(=O)c5ccccc5C4=O)C3C2=O)cc1 (stereo not shown),-0.496%
16,O=C(COc1ccccc1Cl)Nc1ccc(S(=O)(=O)N2CCOCC2)cc1,15.4%
17,O=C(c1cccc([N+](=O)[O-])c1)n1nc(-c2ccccc2)nc1NCc1ccccc1,9.75%
18,Cc1ccc(OCCCCCCN2CCNCC2)cc1.O=C(O)C(=O)O,-11.6%
19,CC(NCc1ccc(S(N)(=O)=O)cc1)C(=O)Nc1cc([N+](=O)[O-])ccc1Cl (stereo not shown),-45.8%
20,COc1cccc(OCC(O)CN2CCN(CCN3C(=O)c4cccc5cccc(c45)C3=O)CC2)c1.Cl (stereo not shown),-59.2%
21,CC(C)OP(=O)(OC(C)C)/C(C=O)=N\Nc1ccc([N+](=O)[O-])cc1,-55.1%
22,O=C(Nc1ccc(Cl)cc1)[C@@H]1[C@@H]2C(=O)N(c3cccc(F)c3)C(=O)[C@@H]2[C@H]2C=CC=NN21,-9.36%
23,Cc1ccc(C(=O)N/C(=C\c2ccc(-c3ccccc3[N+](=O)[O-])o2)C(=O)NCCCN(C)C)cc1,-74.5%

row,SMILES,"hERG current change (%, negative = inhibition) at 10uM"
1,O=C(NCCN1C(=O)S/C(=C\c2ccccc2)C1=O)C1CCN(S(=O)(=O)c2cccs2)CC1,-23.8%
2,COc1ccc(OC)c(S(=O)(=O)NCCc2csc(-c3cccnc3)n2)c1,4.92%
3,c1ccc(Nc2nc(N3CCCCC3)nc(N3CCCCC3)n2)cc1,-4.68%
4,COc1cc(OC)c2cc[nH]c2c1,27.3%
5,COCCCn1c(=O)c2sccc2n2c(CCCC(=O)NCc3cccc(OC)c3)nnc12,-6.59%
6,COc1cc(Cl)cc(C#N)c1OCC(=O)O,11%
7,CC(C)Nc1ccc(Cl)cc1[N+](=O)[O-],14.3%
8,CCN(CC)C(=O)OCc1c(-c2ccccc2)ncc2ccccc12,-25.5%
9,Cc1ccc(C(=O)N(C)CCOc2ccccc2)cc1S(=O)(=O)N1CCOCC1,-15.6%
10,COc1ccc(OC)c(S(=O)(=O)n2nnc3cc(Cl)ccc32)c1,4.31%
11,COc1cccc(-c2nc(CS(=O)(=O)CC(=O)NCCCN3CCOCC3)c(C)o2)c1,7.17%
12,COC(=O)Cn1cnc2scc(-c3ccc(C)cc3)c2c1=O,7.31%
13,C/C(=C\c1ccc(Br)cc1)C(=O)c1c(C)cc(C)[nH]c1=O,8%
14,CN(C)C(=O)c1cc(C(=O)c2ccc(F)cc2F)c[nH]1,14.6%
15,Cc1ccc(NC(=S)N2CCn3cccc3C2c2cccnc2)cc1 (stereo not shown),-37.3%
16,CCN(CC)CCN(C(=O)c1ccc(N2C(=O)CCC2=O)cc1)c1nc2cc3c(cc2s1)OCCO3.Cl,-27.6%
17,N#C/C(=C\c1c(N2CCCCC2)nc2ccccn2c1=O)S(=O)(=O)c1ccccc1,-40.7%
18,CCn1cnc2cc(NCc3ccc(Cl)cc3)ccc21,-68%
19,CC(=O)n1cc([C@@H]2C=C(C(=O)Nc3ccccc3)O[C@H](OCCCCO)C2)c2ccccc21,-54.5%
20,CC1(/[N+]([O-])=C\c2ccccc2F)CCCCC1=O (stereo not shown),8.53%
21,O=C(NC(=S)Nc1ccc2nc[nH]c2c1)c1ccccc1,12.4%
22,COc1cc(/C=C/C(=O)OCC(=O)NCC(=O)Nc2cccc(C)c2C)ccc1OC(F)F,-25.7%
23,N#Cc1ccc(-c2ccc(OCC(O)CN3CCCCC3)cc2)cc1 (stereo not shown),-80.7%

row,SMILES,"hERG current change (%, negative = inhibition) at 10uM"
1,Cl.O=C(O)c1ccc(CNCc2ccc(F)cc2)cc1,16.4%
2,O=C(COc1ccc(F)cc1Cl)Nc1cc(S(=O)(=O)N2CCOCC2)ccc1N1CCCCC1,4.24%
3,COCCSc1ccccc1C(=O)Nc1ccncc1,16.4%
4,O=C(Nc1ccnn1C1CCN(C2CCOCC2)CC1)c1cccc(F)c1,-1.9%
5,Cc1nn2c(N3CCOCC3)c3c(nc2c1-c1ccccc1)CCCC3,-14.8%
6,Cc1cc(C)c2nc(SCC(=O)NC(=O)c3cccn3C)cc(C)c2c1,-2.66%
7,Cc1ccc(C(=O)C[n+]2ccc3ccccc3c2)cc1.[Br-],-33.6%
8,COc1ccc(NC(=O)N2CCC(c3ccccc3)C2)c(OC)c1 (stereo not shown),-1.5%
9,Nc1c(Cl)cc(C(=O)c2c3ccccc3[n+]([O-])n2CCC[NH3+])cc1Cl.[Cl-],-20.9%
10,Cl.OC(CN1CCCCC1)Cn1c(C(F)(F)F)nc2ccccc21 (stereo not shown),4.06%
11,O=C(Nc1cc(F)ccc1F)N1CCN(c2ccnc3cc(Cl)ccc23)CC1,-66.4%
12,O=[N+]([O-])c1ccc(C(O)C[n+]2ccccc2)cc1.[I-] (stereo not shown),12%
13,O=C(CN1CCN(c2ccccc2)CC1)N1CCc2[nH]c3ccccc3c2C1,-26.9%
14,CC(C)C[C@H]1CN=C(Nc2ccccc2)N1CCC1CCCC1,-51.5%
15,O=C(Nc1ccccc1)c1c2c(nc3ccccc13)CCCC2,-0.42%
16,O=C(C1CCCC1)N1CCC(CC2CC(c3cccc(Br)c3)=NO2)(C(=O)NCC2CCCCC2)CC1 (stereo not shown),-49.9%
17,Cc1ccc(S(=O)(=O)/N=C/N(C)C)cc1,0.768%
18,Cc1cc(-c2ccco2)n2c(nc3ccccc32)c1C#N,-25.9%
19,Cc1cccc2c1-c1sc(C(=O)N3CCc4ccccc4C3)cc1CO2,-2.75%
20,O=C(NC1CC1)c1ccc(F)cc1Cl,21%
21,CN(Cc1ccccc1)C(=O)C1CCN(S(=O)(=O)c2ccc(-n3cnnn3)cc2)CC1,-75.2%
22,CCN(CC)CCNC(=O)CSc1c2c(nc3cc(Cl)ccc13)CCCC2,-64.1%
23,COCCCN(C(=S)Nc1cccc(Cl)c1)C(C)c1ccncc1 (stereo not shown),-17.3%

row,SMILES,"hERG current change (%, negative = inhibition) at 10uM"
1,COc1cccc(/C=N/NC(=O)c2cccc([N+](=O)[O-])c2)c1OS(=O)(=O)c1ccccc1,-16.2%
2,COc1ccc(CN2CCC(CNC(=O)NC3CCCCC3)CC2)cc1,-67.7%
3,CCOC(=O)c1ccc(N2C(=O)c3n[nH]c(C)c3C2c2ccco2)cc1 (stereo not shown),-5.29%
4,Nc1ccccc1NC(=O)NC(=O)c1ccccc1,12.5%
5,CC(C)CCNC(=O)CN(Cc1cccs1)C(=O)CCC(=O)Nc1nccs1,-10.6%
6,CCCC(=O)N1CCN(c2ccc(NC(=O)c3cc4ccccc4o3)cc2)CC1,-13.4%
7,O=C(NCc1cccnc1)c1cn(-c2ccccc2)nc1-c1ccccc1,-24.3%
8,Cc1ccc(C2=NN(CC(=O)NCCN(C)C)C(=O)CC2)cc1,-44.9%
9,Cc1ccc(-c2c(C(=O)N/N=C/C3CC=CCC3)nnn2-c2nonc2N)cc1 (stereo not shown),20.5%
10,Cc1c(C(=O)N2CCN(c3ccc(F)cc3)CC2)sc2nc(-c3ccccc3)cn12,-13.4%
11,Cc1ccccc1NC(=S)N(CCN1CCCCC1)Cc1ccco1,-30.2%
12,CCCN(C(=O)C(C)Oc1cccc(Cl)c1)c1c(N)n(Cc2ccccc2)c(=O)[nH]c1=O (stereo not shown),1.41%
13,CCOc1ccc(C(C)NC(=O)c2ccccc2OCc2c(C)noc2C)cc1OCC (stereo not shown),-23.8%
14,Cn1c(N2C(=O)CC(Cc3ccccc3)C2=O)nc2ccccc21 (stereo not shown),-17.6%
15,CCCS(=O)(=O)N1CCCC(C(=O)NCCN2CCOCC2)C1 (stereo not shown),13.7%
16,O=C(NCc1n[nH]c(=O)c2ccccc12)C1CC(=O)N(c2ccc(Cl)cc2)C1 (stereo not shown),-70.7%
17,COc1ccc(C(CNC(=O)c2cccc(N(C)C)c2)N2CCCC2)cc1 (stereo not shown),-28.3%
18,CCc1ccc(-c2nc(CN3CCC(C(=O)NCCc4ccc(OC)c(OC)c4)CC3)c(C)o2)cc1,-76.2%
19,O=C(CSc1nc2ccccc2[nH]1)NCCc1ccc(Cl)cc1,-20.9%
20,CC(=O)Nc1ccc(NC(=O)CSc2nnc(C)n2-c2ccccc2)cc1,26.1%
21,CN1C(CC(=O)Nc2ccc(Cl)cc2Cl)c2ccccc2CC1(C)C (stereo not shown),-76.7%
22,COc1ccc(/C=C/CN2CCN(Cc3cccc(OC)c3)C(CCO)C2)cc1 (stereo not shown),-51.9%
